Results from PubChem BioAssay (Tox21).
Where “and” joins values, the source holds several entries; their conditions need not be identical. Equal entries are not always repeated. Inconclusive results are not listed. Unmarked numbers belong to inactive results. Calls of active or inactive are those of the source. Calls come from the whole dose curve; as a rule, active = well fitted curve in the direction sought with a large enough effect in the repeat runs; inconclusive = weak or mixed curves; inactive = no such curve, though single readings can be large; an effect the other way counts as inactive or inconclusive.
% is set by controls: 0 for no effect and ±100 for the full control effect; potency is the fitted concentration of half-maximal effect.

Test system: not listed separately
Experiment: qHTS assay to identify small molecule antagonists of the androgen receptor (AR) signaling pathway using the MDA cell line - cell viability counter screen (AID 743041; note: nearly all actives have a fitted effect of over 45% in size)
Details: MDA-kb2 viability, CellTiter-Fluor, 16 h, cells co-treated with R1881 androgen agonist; series mostly up to 70.3 µM; viability change, negative = cytotoxic: at the top concentration
How it was run: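 Viability counter screen run alongside the AR antagonist reporter: cells seeded 5 h before compound, R1881 added, 16 h incubation at 37C without CO2, fluorescent CellTiter-Fluor signal quantified.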
For `O=C1OC(CN2CCOCC2)CN1/N=C/c1ccc([N+](=O)[O-])o1` (stereo not given), the “viability change, negative = cytotoxic” value was -16.7% [at 32.5 µM]. For `CC(COCCO)OCCO` (stereo not given), the “viability change, negative = cytotoxic” value was 7.86%. For `CNC(=O)CN(CCN(CCN(CC(=O)[O-])CC(=O)NC)CC(=O)[O-])CC(=O)[O-].O.[Gd+3]`, the Potency was “inactive”. With `c1ccc(CNCCNCc2ccccc2)cc1` the “viability change, negative = cytotoxic” value was 11.9%. For `C[C@@H]1C[C@H]2O[C@@]3(O[C@@H]2C(C)(C)O)[C@H](O)[C@@]2(C)[C@@H]4CC[C@H]5C(C)(C)[C@@H](O[C@@H]6OC[C@@H](O)[C@H](O)[C@H]6O)CC[C@@]56C[C@@]46CC[C@]2(C)[C@@H]13`, the “viability change, negative = cytotoxic” value was -1.54%. In the case of `CC1=CC[C@H](C(C)C)C=C1`, the “viability change, negative = cytotoxic” value is reported as -1.98%. For `CC(C)CC(=O)C1C(=O)c2ccccc2C1=O`, the “viability change, negative = cytotoxic” value was 7.99%. For `N=c1ccn2c(n1)O[C@H]1[C@H](O)[C@@H](CO)O[C@H]12`, the Potency was “inactive”. For `Nc1ccccc1S(=O)(=O)c1ccccc1`, the “viability change, negative = cytotoxic” value was -1.09%. In the case of `CC(C)=CCC/C(C)=C/CC/C(C)=C/CO`, the “viability change, negative = cytotoxic” value is reported as 1.07%. With `CCN(CC)CCOC(=O)C(c1ccccc1)C1CCCCC1` (stereo not given) the “viability change, negative = cytotoxic” value was 3.8%. With `CCCCO` the Potency was “inactive”. In the case of `COc1cc(Cl)ccc1Oc1ccc(Cl)cc1Cl`, the “viability change, negative = cytotoxic” value is reported as 2.31%. With `COC(C)(C)CCO` the “viability change, negative = cytotoxic” value was 0.188%. With `C=C(C)C(=O)OCCO` the “viability change, negative = cytotoxic” value was 7.56% [at 95 µM]. With `CCCCCCCCCCCCCCCCOS(=O)(=O)O` the “viability change, negative = cytotoxic” value was -5.08%. For `C/C=C/C=C/CO`, the “viability change, negative = cytotoxic” value was -8.7%. For `CN1CCN(C(c2ccccc2)c2ccccc2)CC1`, the “viability change, negative = cytotoxic” value was 11.3% [at 32.5 µM]. In the case of `CCCOC(C(=O)OC1CCN(C)CC1)(c1ccccc1)c1ccccc1`, the “viability change, negative = cytotoxic” value is reported as -27%. In the case of `NCC(=O)O`, the “viability change, negative = cytotoxic” value is reported as 19.4%. For `CCCCc1nc2cccnc2n1Cc1ccc(-c2ccccc2-c2nnn[nH]2)cc1`, the “viability change, negative = cytotoxic” value was -2.16%. In the case of `C=CC(=O)OCCOc1ccccc1`, the “viability change, negative = cytotoxic” value is reported as 2.1%. With `O=C(OCCCCCCOC(=O)c1ccccc1)c1ccccc1` the “viability change, negative = cytotoxic” value was 3.64%. In the case of `Cc1nn(C)c(Oc2ccccc2)c1/C=N/OCc1ccc(C(=O)OC(C)(C)C)cc1`, the Potency is reported as 0.0077 µM (active). With `Nc1ncn([C@H]2C[C@H](O)[C@@H](CO)O2)c(=O)n1` the “viability change, negative = cytotoxic” value was 0.455%. With `COc1ccc(C(=O)Nc2nc3ccccc3c(NCc3ccccc3)c2C#N)cc1` the “viability change, negative = cytotoxic” value was -6.04%. With `O=[N+]([O-])c1cccc(S(=O)(=O)O)c1` the “viability change, negative = cytotoxic” value was 4.4% [at 95 µM].

Target: Androgen receptor (Homo sapiens) (UniProt P10275)
Sequence (P10275 whole entry, looked up): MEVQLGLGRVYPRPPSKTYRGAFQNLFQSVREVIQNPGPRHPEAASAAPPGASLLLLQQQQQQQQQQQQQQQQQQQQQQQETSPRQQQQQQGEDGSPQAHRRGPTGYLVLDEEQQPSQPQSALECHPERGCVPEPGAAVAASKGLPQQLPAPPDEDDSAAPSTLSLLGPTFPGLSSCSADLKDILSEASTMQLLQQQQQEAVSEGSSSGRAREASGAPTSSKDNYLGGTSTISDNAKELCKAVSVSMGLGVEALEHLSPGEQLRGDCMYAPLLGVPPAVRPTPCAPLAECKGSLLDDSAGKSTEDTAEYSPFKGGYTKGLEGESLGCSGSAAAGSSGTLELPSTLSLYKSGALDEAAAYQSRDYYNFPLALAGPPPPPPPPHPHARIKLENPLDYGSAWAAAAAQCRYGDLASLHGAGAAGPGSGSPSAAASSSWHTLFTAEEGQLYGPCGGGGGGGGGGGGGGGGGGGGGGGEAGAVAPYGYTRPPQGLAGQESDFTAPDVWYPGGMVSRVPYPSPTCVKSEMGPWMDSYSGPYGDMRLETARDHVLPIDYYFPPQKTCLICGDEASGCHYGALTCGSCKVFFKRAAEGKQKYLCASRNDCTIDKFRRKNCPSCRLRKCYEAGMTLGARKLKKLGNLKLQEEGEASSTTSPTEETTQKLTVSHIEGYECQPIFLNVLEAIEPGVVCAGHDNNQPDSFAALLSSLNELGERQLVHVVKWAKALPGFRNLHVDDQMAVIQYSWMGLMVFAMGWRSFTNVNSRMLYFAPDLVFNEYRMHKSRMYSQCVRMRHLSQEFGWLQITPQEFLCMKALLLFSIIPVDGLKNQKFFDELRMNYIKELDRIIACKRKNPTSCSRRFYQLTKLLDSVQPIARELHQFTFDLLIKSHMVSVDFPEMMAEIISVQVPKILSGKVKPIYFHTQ
Experiment: qHTS assay to identify small molecule antagonists of the androgen receptor (AR) signaling pathway using the MDA cell line (AID 743042; note: nearly all actives have a fitted effect of over 55% in size)
Details: MDA-kb2 AR-luc, MMTV luciferase, R1881 antagonist, 16 h; series mostly up to 70.3 µM; activity change, negative = inhibition: at the top concentration
How it was run: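 MDA-kb2 cells (human breast carcinoma, stably carrying an MMTV-luciferase reporter responsive to AR and GR) were plated at 3,000 cells/well and preincubated 5 hr at 37C, then given compound plus R1881 agonist for 16 h. ONE-Glo luminescence was read.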
In the case of `O=C1OC(CN2CCOCC2)CN1/N=C/c1ccc([N+](=O)[O-])o1` (stereo not given), the “activity change, negative = inhibition” value is reported as -23% [at 32.5 µM]. In the case of `CC(COCCO)OCCO` (stereo not given), the “activity change, negative = inhibition” value is reported as 1.17%. In the case of `C[C@@H]1C[C@H]2O[C@@]3(O[C@@H]2C(C)(C)O)[C@H](O)[C@@]2(C)[C@@H]4CC[C@H]5C(C)(C)[C@@H](O[C@@H]6OC[C@@H](O)[C@H](O)[C@H]6O)CC[C@@]56C[C@@]46CC[C@]2(C)[C@@H]13`, the “activity change, negative = inhibition” value is reported as 3.27%. For `CC(C)CC(=O)C1C(=O)c2ccccc2C1=O`, the “activity change, negative = inhibition” value was -8.37%. In the case of `CCCCCCCCCCCCCCCCOS(=O)(=O)O`, the “activity change, negative = inhibition” value is reported as -7.27%. With `CN1CCN(C(c2ccccc2)c2ccccc2)CC1` the “activity change, negative = inhibition” value was -0.213% [at 32.5 µM]. In the case of `Cc1nn(C)c(Oc2ccccc2)c1/C=N/OCc1ccc(C(=O)OC(C)(C)C)cc1`, the Potency is reported as 0.0024 µM (active).

Test system: not listed separately
Experiment: qHTS assay to identify small molecule antagonists of the thyroid receptor (TR) signaling pathway - cell viability counter screen (AID 743064); note: nearly all actives have a fitted effect of over 50% in size
Details: GH3.TRE-Luc viability, CellTiter-Fluor, 24 h; series mostly up to 70.3 µM; activity change, negative = cytotoxic: at the top concentration
How it was run: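 Counter screen for cytotoxicity: compound plus T3 (1 nM final) on GH3.TRE-Luc cells, 23.5 h at 37 °C, then fluorescence viability readout with CellTiter-Fluor.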
In the case of `O=C1OC(CN2CCOCC2)CN1/N=C/c1ccc([N+](=O)[O-])o1` (stereo not given), the “activity change, negative = cytotoxic” value is reported as -6.93% [at 32.5 µM]. With `CC(COCCO)OCCO` (stereo not given) the “activity change, negative = cytotoxic” value was -0.509%. With `CNC(=O)CN(CCN(CCN(CC(=O)[O-])CC(=O)NC)CC(=O)[O-])CC(=O)[O-].O.[Gd+3]` the Potency was “inactive”. With `c1ccc(CNCCNCc2ccccc2)cc1` the “activity change, negative = cytotoxic” value was -10.7%. With `OCc1cc(C(O)CNCCCCCCOCCCCc2ccccc2)ccc1O` (stereo not given) the Potency was 7.5 µM (active) and 11.9 µM (active). With `CCC(C)c1cc(C(C)(C)C)c(O)c(C(C)(C)C)c1` (stereo not given) the “activity change, negative = cytotoxic” value was -13%. With `C[C@@H]1C[C@H]2O[C@@]3(O[C@@H]2C(C)(C)O)[C@H](O)[C@@]2(C)[C@@H]4CC[C@H]5C(C)(C)[C@@H](O[C@@H]6OC[C@@H](O)[C@H](O)[C@H]6O)CC[C@@]56C[C@@]46CC[C@]2(C)[C@@H]13` the “activity change, negative = cytotoxic” value was -17.7%. With `COc1ccc(S(=O)(=O)N2C(=O)[C@@](c3ccccc3OC)(N3C[C@H](O)C[C@H]3C(=O)N(C)C)c3cc(Cl)ccc32)c(OC)c1` the Potency was 34.4 µM (active). With `CC1=CC[C@H](C(C)C)C=C1` the “activity change, negative = cytotoxic” value was -18.7%. With `CCCCCCCCCCCc1ccccc1` the “activity change, negative = cytotoxic” value was 11.4%. With `CC(C)CC(=O)C1C(=O)c2ccccc2C1=O` the “activity change, negative = cytotoxic” value was 1.13%. For `N=c1ccn2c(n1)O[C@H]1[C@H](O)[C@@H](CO)O[C@H]12`, the Potency was 0.531 µM (active). With `Nc1ccccc1S(=O)(=O)c1ccccc1` the “activity change, negative = cytotoxic” value was 10.7%. In the case of `CCN(CC)CCOC(=O)C(c1ccccc1)C1CCCCC1` (stereo not given), the Potency is reported as 26.6 µM (active). For `CCCCO`, the Potency was “inactive”. With `O=C(O)C(S)C(S)C(=O)O` (stereo not given) the Potency was 26.6 µM (active). In the case of `COC(C)(C)CCO`, the “activity change, negative = cytotoxic” value is reported as 12.8%. With `C=C(C)C(=O)OCCO` the “activity change, negative = cytotoxic” value was 5.86% [at 95 µM]. For `C/C=C/C=C/CO`, the “activity change, negative = cytotoxic” value was -6.13%. For `CN1CCN(C(c2ccccc2)c2ccccc2)CC1`, the “activity change, negative = cytotoxic” value was -0.692% [at 32.5 µM]. With `CCCOC(C(=O)OC1CCN(C)CC1)(c1ccccc1)c1ccccc1` the Potency was 18.8 µM (active). With `NCC(=O)O` the “activity change, negative = cytotoxic” value was 6.35%. With `CCCCc1nc2cccnc2n1Cc1ccc(-c2ccccc2-c2nnn[nH]2)cc1` the Potency was 54.5 µM (active). In the case of `C=CC(=O)OCCOc1ccccc1`, the “activity change, negative = cytotoxic” value is reported as -11.1%. In the case of `O=C(OCCCCCCOC(=O)c1ccccc1)c1ccccc1`, the “activity change, negative = cytotoxic” value is reported as 29.1%. For `COc1ccc(C(=O)Nc2nc3ccccc3c(NCc3ccccc3)c2C#N)cc1`, the “activity change, negative = cytotoxic” value was -18.2%.
